# A selection: hits, their analogues and other compounds. The true share with any hit is near 19%.
# DT40 TDP1 CPT: DT40-hTDP1 cell growth loss with CPT | chicken DT40 Tdp1-/-;hTDP1 cells + 20 nM CPT, ATP luminescence, 48 h | Potency, µM (top dose mostly 46.2 µM), for the others: at the top dose activity change, negative = growth inhibition, usual class: inhibitors | 420,000 tested, 12% active | AID 686979; further: potency means the concentration at half of the fitted maximal effect; nearly all actives have a fitted effect of over 55% in size
#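 Chicken DT40 Tdp1-/- cells complemented with human TDP1, 400 cells/well, exposed to compounds plus 20 nM camptothecin for at least 48 h at 37 C; viability read as ATP content by CellTiter-Glo luminescence.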
# HT1080 IDH1KD tx: toxicity to HT-1080 IDH1 knockdown cells (counter line) | 360,000 tested, 2% active | Potency, µM (series often up to 46.1 µM), for inactives: top-dose activity, negative = toxicity, usual class: cytotoxic | HT-1080 IDH1 knockdown viability, ATP luminescence, 48 h;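 further: potency means the concentration at half of the fitted maximal effect; 0% = DMSO wells and -100% = cell-free medium wells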
#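 % activity derives from luminescence (CellTiter-Glo), normalised to DMSO and no-cell wells. HT-1080-IDH1KD cells, 750/well, had 48 h compound exposure at 37 °C.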
# TDP1 cell noCPT: qHTS for Inhibitors of human tyrosyl-DNA phosphodiesterase 1 (TDP1): qHTS in cells in absence of CPT; DT40 Tdp1-/- hTDP1 cells, no CPT, ATP luminescence, 48 h; AID 686978, 2013; Potency, µM (titrated, usually from 46.2 µM), for the others: top-dose activity change, negative = growth inhibition, most hits filed as inhibitors; 420,000 tested, 15% active; further: potency means the concentration at half of the fitted maximal effect; nearly all actives have a fitted effect of over 55% in size
#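 Readout: luminescence from CellTiter-Glo after 30 min in the dark at RT. Cells: DT40 Tdp1-/- with stable hTDP1, 400/well. Exposure: compounds alone, ≥48 hr, 37 °C.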
# HT1080-NT tox: kills 2HG-producing HT-1080-NT fibrosarcoma cells; AID 686970; Potency, µM (series often up to 46.1 µM), for inactives: at the top dose activity, negative = less viability, most hits filed as cytotoxic; 360,000 tested, 1.6% active; HT-1080-NT fibrosarcoma viability, CellTiter-Glo ATP luminescence, 48 h;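 further: NT is the 2HG producing partner of a matched IDH1 knockdown line; potency means the concentration at half of the fitted maximal effect; 0% = DMSO-treated cells and -100% = media-only wells without cells; nearly all actives have a fitted effect of over 55% in size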
#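 Compounds were tested in concentration-response format on HT-1080-NT cells for 48 hours at 37 degrees C. Cell viability came from CellTiter-Glo luminescence; curves were classified by r2, response magnitude and activity.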
# IL-1B inflam inh: inhibitors of inflammasome signaling (IL-1 beta secretion); THP-1 LPS/ATP IL-1B secretion, AlphaLISA, 16 h; stronger effect = lower value; activity change, % at 57.5 µM; 360,000 tested, 4.7% active; AID 743279; in the data active means activity change below about -50%; inconclusive means mostly about -30% to -49%
#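 Secreted IL-1B measured by AlphaLISA bead assay after 16 h compound exposure of THP-1 cells; compounds (final up to 57.5 uM) added 1 h before LPS (250 ng/mL) and ATP (1.25 mM) stimulation; lower signal means less secretion.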
# Starred values were filed as active, the others as inactive; ? = inconclusive; / = not tested or not shown. Unless noted, the call rests on the fitted dose curve; in most records, active means well fitted curve in the direction sought with a large enough effect; inconclusive means small, poorly fitted or top-dose-only effect, or another doubt; inactive means no such curve, though single readings can be large; an effect the other way counts as inactive or inconclusive. Unless noted, on the % scale 0 is the no-effect control and ±100 the full control effect.
SMILES,DT40 TDP1 CPT,HT1080 IDH1KD tx,TDP1 cell noCPT,HT1080-NT tox,IL-1B inflam inh
NCC(CS(=O)(=O)O)c1ccc(Cl)cc1 (centres undefined),3%,/,-21%,/,/
CCOc1cc2c(cc1OCC)-n1cccc1C(c1cccc([N+](=O)[O-])c1)NC2 (centres undefined),23µM*,0%,18µM*,-10%,-16
CCCCCCCCCc1ccc(OCCOCCO)cc1,3µM*,/,3µM*,/,/
Cc1ccc(NC(=O)Cn2cc(C(=O)c3ccccc3)c3ccccc32)cc1,-92%,/,?,/,/
CC(C)c1ccc2oc(-c3ccc(NC(=O)c4cc5ccccc5o4)cc3)nc2c1,-18%,/,?,/,/
O=C(O)c1ccccc1NC(=O)N1C[C@H]2C[C@@H](C1)c1cccc(=O)n1C2,14%,3%,7%,2%,11
Cc1cccc(OC(C)C(=O)NCC2(N(C)C)CCCCC2)c1C (centres undefined),-24%,/,-26%,/,/
Cc1ccccc1CCNCc1ccc(Br)cc1,?,?,?,?,-65*
COC(=O)C1=C(c2ccc(F)cc2F)C[C@@H]2CC[C@H]1N2C(=O)N1CCCC1,?,2%,8.2µM*,13%,21
O=C(OCc1c(-c2ccccc2)ncc2ccccc12)c1ccc(C(F)(F)F)cc1,?,7%,5.8µM*,8%,18
CN1CCC(N(C)c2nc(-c3ccc([N+](=O)[O-])cc3)nc3ccccc23)CC1,8.2µM*,?,12µM*,?,-96*
COC(=O)N1CCN(C(=O)Cc2ccc(Cl)c(Cl)c2)[C@H](CN2CCCC2)C1,-21%,/,?,/,/
C=C1CCN([C@@H](Cc2ccccc2)C(=O)Nc2ccc(OC)cc2)S(=O)(=O)c2ccccc21,?,4%,?,-1%,-10
Cc1ccc(-c2nc3ccccc3c(=O)n2-c2ncccc2C)cc1,-22%,-1%,?,-8%,26
CCCCn1c(=O)c(C(=O)NC(C)c2ccccc2)c(O)c2ccccc21 (centres undefined),?,17%,?,15%,-6
O=C(C[C@@H]1CC[C@@H]2[C@H](COC[C@H](O)CN2Cc2cccc(C(F)(F)F)c2)O1)NCc1ccc(Cl)cc1,12µM*,-27%,8.2µM*,-22%,9
O=C(c1cc(-c2ccccc2)nc2ccccc12)N1CCC2(CC1)OCCO2,?,-7%,?,3%,-3
CC1(C)C2SCC(=O)N2CCN1CC(=O)NN (centres undefined),9%,12%,-21%,12%,17
CC1OC(OC2C=C3CCC4C(CCC5(C)C(c6ccc(=O)oc6)CCC45O)C3(C)CC2)C(O)C(OC2OC(CO)C(O)C(O)C2O)C1O (centres undefined),0.16µM*,0.18µM*,0.18µM*,0.21µM*,-71*
COc1ccccc1C(=O)Nc1ccc2nc(SCC(=O)N(C)c3ccccc3)sc2c1,18µM*,/,12µM*,/,/
CC1(C)[C@H](C=C(Cl)Cl)[C@H]1C(=O)OCc1c(F)c(F)cc(F)c1F,30%,/,-4%,/,/
CCOc1ccc(Cc2c(O)[nH]c(=O)[nH]c2=O)cc1,-3%,17%,-1%,29%,-8
CCc1ccc(CNCCc2ccc(F)cc2)cc1,?,-22%,?,-27%,-83*
Cc1cc(NC(=O)c2cccn(Cc3ccccc3)c2=O)no1,-7%,/,-8%,/,/
